Measurements as given in PubChem BioAssay (NCATS).
Calls of active or inactive are those of the source. Calls come from the whole dose curve; as a rule, active = well fitted inhibition curve with a large enough effect; inconclusive = small, poorly fitted or top-dose-only effect; inactive = no such curve, though single readings can be large or run the other way.

Experiment: qHTS assay for measurement of the activity of small molecule inhibitors on Zika virus induced Caspase-3 activity in human astrocytoma cells (AID 1224859)
Settings: SNB-19 ZIKV-induced caspase-3/7, luminescence, 6 h; series mostly up to 45.7 µM
From the text: National Center for Advancing Translational Sciences [NCATS]
Johns Hopkins University School of Medicine
Increase in the Caspase-3 activity indicates an activation of apoptosis cell death pathway caused by Zika virus infection in certain types of neuronal cells including human neural progenitor cells (hNPCs), astrocytes, and astrocytoma cell line (SNB-19). This cell-based caspase-3 activity assay measures the increased caspase-3 activity in the astrocytoma cell line (SNB-19) after a 6-hour Zika virus infection with a luminescence readout. A decrease in the luminescence signal in this assay by small molecule treatment indicates an inhibitory effect of that small molecule on the Zika virus induced caspase-3 activity that may correlate with its effect on reduction of Zika virus caused cell death.
The medium for SNB-19 cells is composed of RPMI 1640 (ATCC, Cat.# 30-2001), 10% fetal bovine serum (FBS) (GE healthcare Life Sciences, Cat.# SH30071.03), and 1% Pen/Strep (Gibco, Cat.# 15140-122). A Caspase-Glo 3/7 assay kit (catalog number G8092; Promega, Madison, WI) was used to detect caspase-3 activity induced by Zika virus infection in human cells. The reagent mixture was reconstituted as described in the protocol from the manufacturer. Polystyrene tissue culture treated and PDL coated white plates were obtained from Greiner Bio-One (Monroe, NC). Cells were seeded in 384- or 1536-well assay plates and cultured at 37 C with 5% CO2 for 16 to 20 hours. The typical cell seeding density in the 1536-well plate assay is 250 cells/well in 3ul medium for SNB-19 cells in tissue culture treated plates. Compounds were added to cells and incubated for one hour before addition of ZIKV solution to cells (2 FFU/cell). After incubation at 37 C with 5% CO2 for 6 hours, the reagent mixture of Caspase-Glo 3/7 assay kit was added to each well, followed by incubation at room temperature for 30 minutes. The luminescence intensity of the assay plates was measured using a ViewLux plate reader (PerkinElmer). Data were normalized by using the cell-containing wells without ZIKV as a negative control (0% induction of caspase 3/7 activity) and wells containing ZIKV infected cells (Caspase-3 activity induced) as a positive control (100% induction of caspase 3 activity). The percentage inhibitions of the increased Caspase-3 activity by small molecule inhibitors were then calculated.

| Structure (SMILES) | outcome |
| --- | --- |
| CC(COc1ccccc1)NN (stereo not given) | inactive |
| CCCCC(=O)OCC(=O)[C@H]1[C@H](C)C[C@H]2[C@@H]3C[C@H](F)C4=CC(=O)C=C[C@]4(C)[C@@]3(F)[C@@H](O)C[C@@]21C | inactive |
| c1ccc(C(O[C@H]2CCCN(CCc3ccc4c(c3)OCO4)C2)c2ccccc2)cc1 | inactive |
| COC(=O)c1cc(S(N)(=O)=O)ccc1OC | inactive |
| Nc1c(NC/C=C\COc2cc(CN3CCCCC3)ccn2)c(=O)c1=O | inactive |
| Cc1ccc(C(=O)C(=O)O)cc1C | inactive |
| O=C(Oc1ccccc1)c1ccccc1O | inactive |
| CN(C(=O)C(Cl)Cl)c1ccc(OC(=O)c2ccco2)cc1 | inactive |
| O=C1Nc2ccccc2C1(c1ccc(O)cc1)c1ccc(O)cc1 | inactive |
| COc1ccccc1N1CCN(CCN2C(=O)CC3(CCCC3)CC2=O)CC1 | inactive |
| CC[C@@]1(O)C(=O)OCc2c1cc1n(c2=O)Cc2c-1nc1ccccc1c2/C=N/OC(C)(C)C | inactive |
| C[C@H]1C[C@H]2[C@@H]3CCC4=CC(=O)C=C[C@]4(C)[C@H]3C(=O)C[C@]2(C)[C@@]1(O)C(=O)CO | inactive |
| Nc1ccc2cc3ccc(N)cc3nc2c1 | inactive |
| O=C(COCCOCCOCC(=O)Nc1c(I)cc(I)c(C(=O)O)c1I)Nc1c(I)cc(I)c(C(=O)O)c1I | inactive |
| Nc1ncnc2n[nH]c(Nc3ccc(F)cc3)c12 | inactive |
| CC(C)C[C@H](NC(=O)CNC(=O)[C@H](Cc1ccc(O)cc1)NC(=O)[C@H](CO)NC(=O)[C@H](Cc1c[nH]c2ccccc12)NC(=O)[C@H](Cc1cnc[nH]1)NC(=O)[C@@H]1CCC(=O)N1)C(=O)N[C@@H](CCCN=C(N)N)C(=O)N1CCC[C@H]1C(=O)NCC(N)=O (stereo in doubt) | inactive |
| Cc1oc(=O)oc1COC(=O)[C@@H]1N2C(=O)[C@@H](NC(=O)[C@H](N)c3ccccc3)[C@H]2SC1(C)C | inactive |
| CCO[C@H](Cc1ccc(OCCc2ccc(OS(C)(=O)=O)cc2)cc1)C(=O)O | inactive |
| c1ccc2c(c1)CCc1ccccc1N2 | inactive |
| CO/N=C(/C(=O)N[C@@H]1C(=O)N2C(C(=O)O)=C(Cn3nnc(C)n3)CS[C@H]12)c1csc(N)n1 | inactive |

| Structure (SMILES) | outcome |
| --- | --- |
| COc1cc(/C=C/C(N)=O)cc(OC)c1OC | inactive |
| CCCCCCCC(=O)[O-].CCCCCCCC(=O)[O-].[Zn+2] | inactive |
| OCCc1ccccc1 | inactive |
| COc1c(N2C[C@@H]3CCCN[C@@H]3C2)c(F)cc2c(=O)c(C(=O)O)cn(C3CC3)c12 | inactive |
| C[N+]1(C)CCC(OC(=O)C(O)(c2ccccc2)C2CCCC2)C1 (stereo not given) | inactive |
| COC(=O)/C=C\C(=O)OC | inactive |
| O=C(Nc1ccc(Cl)cc1)Nc1ccc(Cl)c(C(F)(F)F)c1 | inactive |
| OC1(c2ccc(Cl)cc2)CCNCC1 | inactive |
| O=C1OC2(c3ccccc31)c1cc(I)c(O)c(I)c1Oc1c2cc(I)c(O)c1I | inactive |
| Cc1ccc(CCn2c3c(c4cc(Cl)ccc42)CN(C)CC3)cn1 | inactive |
| Cc1cc(O)c2c(O)c3c(O)cccc3cc2c1 | inactive |
| CN(C)CCOC(c1ccccc1)c1ccc(Br)cc1 (stereo not given) | inactive |
| O=C(O)/C=C(\CC(=O)O)C(=O)O | inactive |
| O=C1CC(c2ccc(Cl)cc2)CC(=O)N1 | inactive |
| CN(C)CCN(Cc1ccsc1)c1ccccn1 | inactive |
| Cc1ccc(-c2ccccc2C#N)cc1 | inactive |
| O=P(O)(O)OCC(O)CO (stereo not given) | inactive |
| CCCC(=O)OCOC(=O)C1=C(C)NC(C)=C(C(=O)OC)C1c1cccc(Cl)c1Cl (stereo not given) | inactive |
| CCc1cccc2c(CCO)c[nH]c12 | inactive |
| C1=CC2C3C=CC(C3)C2C1 (stereo not given) | inactive |
